IL2 activator: activators of IL-2; activation, % (series mostly up to about 46 µM); 360,000 compounds, 0.065% hits; IL-2 activation reporter assay, cell-based qHTS; stimulated with anti-CD3/CD4/CD28 beads; in transgenic mouse T cells; in the data active means activation above about 50%; inconclusive means mostly about 30% to 49%
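Quantitative HTS in unstimulated transgenic mouse T cells, with memory T cells as non-tolerant control and PMA/ionomycin as tolerance-bypass control. Compound pretreatment lasted 60 minutes before 18 h bead stimulation; EGFP/DsRed fluorescence read.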
IDH1 R132H inh: inhibitors of human mutant IDH1 R132H; IDH1-R132H enzyme, NADPH consumption, diaphorase/resazurin fluorescence; Potency, µM (highest dose often 76.6 µM), most hits filed as inhibitors; 390,000 compounds, 0.093% hits; AID 602179; further: nearly all actives have a fitted effect of over 65% in size
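IDH1-R132H (0.5 ug/mL dispensed) in pH 7.5 Tris buffer was preincubated 30 min with compound, then given a substrate mix of 0.016 mM NADPH and 2 mM alpha-KG for 80 min at room temperature; remaining NADPH was read by diaphorase/resazurin fluorescence.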
BRCA1 expr act: activators of BRCA1 expression; AID 624202; 380,000 compounds, 1.1% hits; Potency, µM (highest dose often 46.1 µM), usual class: activators; MCF7-BRCA1-FFLuc reporter, luminescence, 48 h; response scale: scaled: vehicle 0%, 10 µM genistein 100%; further: nearly all actives have a fitted effect of over 80% in size
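Luminescence from a BRCA1-driven firefly luciferase in MCF7 cells was the read-out, taken 15 min after substrate addition following 48 h compound exposure at 37 °C. Data were normalized to a 10 microM genistein control and DMSO vehicle.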
TrxR1 substrate: is turned over as a substrate by rat TrxR1; purified TrxR1 substrate turnover, NADPH consumption readout; O89049; Potency, µM (top dose mostly 114 µM); 390,000 compounds, 0.01% hits; further: nearly all actives have a fitted effect of over 50% in size
Target sequence (O89049 whole entry, looked up): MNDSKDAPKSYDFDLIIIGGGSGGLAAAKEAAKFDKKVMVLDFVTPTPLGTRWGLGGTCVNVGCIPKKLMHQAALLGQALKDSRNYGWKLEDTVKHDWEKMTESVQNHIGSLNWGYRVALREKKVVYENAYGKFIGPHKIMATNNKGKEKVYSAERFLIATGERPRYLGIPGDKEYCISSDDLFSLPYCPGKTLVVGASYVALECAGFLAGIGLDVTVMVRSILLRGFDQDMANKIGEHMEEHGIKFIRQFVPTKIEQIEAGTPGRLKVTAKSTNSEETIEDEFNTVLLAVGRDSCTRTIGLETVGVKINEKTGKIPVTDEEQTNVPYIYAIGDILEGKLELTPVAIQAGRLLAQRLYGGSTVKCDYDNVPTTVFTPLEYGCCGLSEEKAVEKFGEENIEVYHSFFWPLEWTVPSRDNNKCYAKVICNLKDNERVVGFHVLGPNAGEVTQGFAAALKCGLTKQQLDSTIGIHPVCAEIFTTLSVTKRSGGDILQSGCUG
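Rat TrxR1, dispensed at 90 nM, was prereduced with 400 uM NADPH (final) for 5 min at ~22 deg C, then incubated with compound 15 min before 400 uM selenite. A first-read NADPH fluorescence drop versus no-compound background flagged substrates.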
TrxR1 inh: rat TrxR1 inhibition. O89049. recombinant rTrxR1, NADPH fluorescence consumption, selenite substrate. Potency, µM (titrated, usually from 114 µM), actives largely listed as inhibitors. 390,000 compounds, 1% hits; further: nearly all actives have a fitted effect of over 65% in size
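Rat TrxR1 (90 nM in the dispensed reagent) was pre-reduced with 400 uM NADPH for 5 min at room temperature, then incubated with compound for 15 min. After 400 uM selenite was added, NADPH fluorescence (Ex 340/Em 450 nm) was followed for 8 min.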
Giardia kill: Giardia lamblia killing; 340,000 compounds, 0.15% hits; activity change, % at 7.66 µM, hits read low; Giardia lamblia trophozoite viability; AID 540267; in the data active means activity change below about -80%; inconclusive means between about -30% and that limit;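 further: parasites exposed to compound for two days anaerobically before the ATP read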
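Media and compound were dispensed first, then trophozoites at 100 cells/well; plates sat 48 hrs at 37 deg C without oxygen before ATP luminescence reagent was added and read after 15-30 min at room temperature.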
Large screens that a line does not name were inactive. An excerpt weighted towards active compounds, which were near 2.2% of everything screened. Unless noted, the call rests on the fitted dose curve; in most records, active means well fitted curve in the direction sought with a large enough effect; inconclusive means small, poorly fitted or top-dose-only effect, or another doubt; inactive means no such curve, though single readings can be large; an effect the other way counts as inactive or inconclusive.

O=C(CC1SC2=NCCN2C1=O)Nc1ccc(Br)cc1 (stereo not given)	none
C=CCn1cccc(C(=O)Nc2ccc(C)c(Cl)c2)c1=O	BRCA1 expr act 4.5µM
O=C(Nc1ccccc1)OCc1cc(-c2ccccc2Cl)on1	BRCA1 expr act 8.9µM
C/C(=N\Nc1ncc(Cl)cc1Cl)c1ccc(OC(F)F)cc1	none
COc1ccccc1-c1nc2c(c(SCC(=O)Nc3ccc(C)c(C)c3)n1)Cc1c(CO)cnc(C)c1O2	none (no result: IL2 activator, BRCA1 expr act, Giardia kill)
Cc1ccc2c(=O)c(C(=O)c3cccc(Cl)c3)cn(CC(=O)NCc3ccc(F)cc3)c2n1	none (no result: IL2 activator, BRCA1 expr act, Giardia kill)
COc1cccc(-c2nc(SCC(=O)Nc3ccc4c(c3)OCCO4)c(-c3ccc(C)cc3)[nH]2)c1	none (no result: IL2 activator, BRCA1 expr act, Giardia kill)
Oc1cc2c(cc1C(c1ccc(Br)cc1)N1CCCC1)OCO2 (stereo not given)	TrxR1 inh 2.5µM
CC(=O)NCCc1nc2cc(NC(=O)c3cccc([N+](=O)[O-])c3)ccc2n1C	BRCA1 expr act 5.62µM
COCC(C)NC(=O)CCS(=O)(=O)c1nc(-c2ccc(OC)cc2)cc(C(F)(F)F)n1 (stereo not given)	TrxR1 inh 56µM
COc1ccc(-n2ncc3c(N4CCCCC4)ncnc32)cc1	Giardia kill -82
CCN(CC)CCn1c(NCc2ccc(C)o2)nc2ccccc21	none
O=C(N/N=C/C=C/c1ccco1)c1ccccc1Cl	TrxR1 inh 56µM
CNC(CC(=O)c1ccc([N+](=O)[O-])cc1)C(Cl)(Cl)Cl (stereo not given)	TrxR1 substrate inconclusive, TrxR1 inh 0.631µM
Cc1ccc(NC(=O)CCOc2ccccc2)cc1	BRCA1 expr act 7.08µM
c1ccc(OCCNc2ccn3nc(-c4ccccc4)cc3n2)cc1	BRCA1 expr act inconclusive (no result: IDH1 R132H inh, TrxR1 substrate, TrxR1 inh, Giardia kill)
O=C1Nc2cccnc2N(C(=O)CCl)c2ccccc21	TrxR1 inh 13µM
Cn1c(NCc2ccccc2O)nc2ccccc21	BRCA1 expr act inconclusive
C(/C=C/c1ccco1)=N/N1CCN(c2ccccc2)CC1	BRCA1 expr act 10µM
COc1ccc(Br)cc1[C@@H]1Nc2ccc(C(=O)O)cc2[C@@H]2C=CC[C@@H]21	none (no result: IL2 activator, BRCA1 expr act, Giardia kill)
Cn1nnnc1Sc1ncnc2scc(Br)c12	TrxR1 inh 5.6µM (no result: IDH1 R132H inh)
COc1ccccc1N(C(=O)CCl)c1cn(C(C)=O)c2ccccc12	TrxR1 inh 4µM
Cc1ccc(Cn2c(=O)n(-c3cccc(C(F)(F)F)c3)c(=O)c3c(C)c(C)sc32)c(C)c1	none (no result: IL2 activator, IDH1 R132H inh, BRCA1 expr act, Giardia kill)
COc1ccc(CCNC(=O)CCc2c(C)nc3cc(-c4ccccc4OC)nn3c2C)c(OC)c1	none (no result: IL2 activator, Giardia kill)
O=C(CNC(=O)C1CCCCC1)OCC(=O)c1ccccc1	none (no result: IL2 activator, IDH1 R132H inh)
Cn1ncc2c(=S)nc(Cl)[nH]c21	TrxR1 inh 7.1µM
CCOc1ccc(C2/C(=C(\O)c3ccc4c(c3)OCCO4)C(=O)C(=O)N2CCCN2CCOCC2)cc1OC (stereo not given)	TrxR1 inh 50µM
CC(C)C(=O)Nc1ccc(-c2csc(-c3ccccc3)n2)cc1	BRCA1 expr act 5.01µM, TrxR1 inh inconclusive
O=C(NCc1ccco1)c1c2c(nc3ccccc13)CCC2	TrxR1 inh inconclusive
Cc1nc(-c2ccc(NC(=O)CC(C)C)cc2)cs1	BRCA1 expr act 2.24µM
Cn1nnnc1Sc1ncnc2scc(-c3ccccc3)c12	none
N#Cc1ccccc1NC(=O)CSc1nccn1CCc1ccccc1	BRCA1 expr act 11µM
CC(=O)c1ccc(NC(=O)CSc2nccn2CCc2ccccc2)cc1	BRCA1 expr act 13µM
CC(=O)n1cc(C=O)c2ccccc21	none (no result: IL2 activator, IDH1 R132H inh, Giardia kill)
O=C(NCCC(=O)N(Cc1ccco1)Cc1cccs1)c1ccccc1Cl	none
COC(=O)c1c(SCC(=O)Nc2ccccc2OC)[nH]c2ccccc2c1=O	IDH1 R132H inh inconclusive (no result: IL2 activator, Giardia kill)
CCC(=O)NCCc1nc2cc(NC(=O)COc3ccccc3)ccc2n1C	BRCA1 expr act 8.91µM

From PubChem BioAssay
